We go through 35 compounds from PubChem BioAssay.

The assay is described as follows: probe aNOTCH3 binding on compound microarray – biochemical, small-molecule microarray, 635/667 nm fluorescence, primary screen (AID 1120).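 Also: probe is a biotin-tagged antibody raised against NOTCH3 rather than NOTCH3 protein; score merges spot fluorescence near 667 nm with spot signal to noise.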 The following applies: higher = more signal.
For `CCCN1C(=O)[C@]2(CCS(=O)(=O)c3ccccc3)N=C(c3ccc(OCCCO)cc3)O[C@@H]2c2ccccc21`, the composite z-score is -0.0328. In the case of `CC(C)(C)C(=O)N[C@@H](c1ccc(Cl)cc1)[C@]1(C)C[C@H]1C1CCCCC1`, the composite z-score turned out to be 0.449. With `COc1cc(CO)cc(I)c1O[C@H]1C=C(C(=O)NCCO)C[C@@H](N(CCN2CCOCC2)C(=O)C2CCOC2)[C@@H]1O` (stereo not given in full), the composite z-score was 0.189. The result for `C[C@]1(C(=O)NC2CC2)c2ccccc2C(=O)N(Cc2cc(C(F)(F)F)cc(C(F)(F)F)c2)[C@H]1c1ccc(CO)cc1` reads 0.208; that for `COCCOC(=O)N1C(=O)[C@@]2(c3ccccc31)[C@H](c1ccccc1OCCO)N1[C@H](c3ccccc3)[C@H](c3ccccc3)OC(=O)[C@H]1[C@@H]2C(=O)Nc1nc2ccccc2s1`, 0.133; that for `CC(=O)NCCCC[C@@H]1NC(=O)[C@@H]2C[C@H](C(=O)NCCCCCCNC(=O)CS)[C@H](c3cccc(OCCO)c3)N2C1=O`, -0.0996. Take `CCCCC(=C=CC[C@@H](O)c1ccccc1OCCO)CCO`: the composite z-score is -0.0321.

On to `C=C(COC)/C(=C/C[C@H](OC(=O)c1ccncc1)c1ccc(OCCO)cc1)c1cnc2ccccc2c1`, for which the composite z-score was found to be 0.227. Take `COC(=O)[C@@]1(Cc2ccc(F)cc2)[C@@H]2[C@@H](CC(=O)[C@H]2CC(=O)C(=O)N(C)C)CN1C(=O)c1ccccc1`: the composite z-score was determined as 0.245. `NCCCCCNC(=O)[C@@H]1C[C@@H]2C(=O)N[C@@H](Cc3ccccc3)C(=O)N2[C@@H]1c1cccc(OCCO)c1` returned a composite z-score of 0.0087. Compound `Cc1ccc(C(C)CC(O)C2C=CC3C(=O)N(C)C(=O)C3N2NC(=O)OC(C)(C)C)o1` (stereo not given) had a composite z-score of 0.18. Compound `COCCOC(=O)N1C(=O)[C@@]2(c3cc(C#Cc4ccc(OC)cc4)ccc31)[C@H](c1ccc(O)cc1)N1[C@H](c3ccccc3)[C@H](c3ccccc3)OC(=O)[C@H]1[C@@H]2C(=O)NC[C@H](O)c1ccccc1` showed a composite z-score of 0.385. Regarding `O=C(C1N=C(c2ccc(OCCCO)cc2)N(c2ccccc2)O1)N1CCOCC1` (stereo not given), the composite z-score came out at 0.237. For the compound `O=C1O[C@@H](c2ccccc2)[C@@H](c2ccccc2)N2[C@@H](c3ccc(OCCO)cc3)[C@]3(C(=O)Nc4ccccc43)[C@@H](C(=O)NC[C@H](O)c3ccccc3)[C@H]12`, the composite z-score amounted to 0.0519. As to `O=C(O)[C@@]1(CCS(=O)(=O)c2ccccc2)COC(c2ccc(OCCCO)cc2)=N1`, the composite z-score is -0.15.

Consider `O=C1O[C@H](c2ccccc2)[C@H](c2ccccc2)N2[C@H]1[C@@H](C(=O)O)[C@]1(C(=O)Nc3ccc(C#CCCO)cc31)[C@H]2c1ccc(O)cc1`, for which the composite z-score was -0.0014. The result for `O=C1C2C=CC(C(O)C(c3ccccc3)c3ccccc3)N(n3cnnc3)C2C(=O)N1Cc1ccccc1` (stereo not given) reads 0.116; that for `CCOC(=O)C[C@H]1[C@H](OC(=O)c2ccc(C(=O)c3ccccc3)cc2)[C@@H](NC(=O)c2ccc(-c3ccccc3)cc2)c2cc(OCCCO)ccc2N1C(=O)c1ccccc1`, -0.0411. As to `CN1C(=O)[C@]2(Cc3ccccc3)N=C(c3ccc(OCCCO)cc3)O[C@@H]2c2ccccc21`, the composite z-score is 0.0927. The result for `CC(CO)N1C(=O)[C@@H]2C3C(=O)OCCC/C=C\[C@H]3OC23C=CCN(c2ccc4ccccc4c2)C(=O)[C@@H]13` (stereo not given in full) reads -0.219; that for `Cc1ccc(S[C@]2(C(=O)NC3CC3)CC(=O)N(C3Cc4ccccc4C3)[C@@H]2c2ccc(CO)cc2)cc1`, -0.161. The result for `COCCOC(=O)N1C(=O)[C@@]2(c3cc(C#CC4=CCCCC4)ccc31)[C@H](C(=O)Nc1nc3ccccc3s1)[C@H]1C(=O)O[C@H](c3ccccc3)[C@H](c3ccccc3)N1[C@@H]2c1ccc(OCCO)cc1` reads 0.0286; that for `CC(C)C[C@@H]1NC(=O)[C@H]2C[C@@H](C(=O)NCCCCCCN)[C@@H](c3ccc(O)cc3)N2C1=O`, -0.0023; that for `C=CCN(Cc1ccccc1)C(=O)C(c1cccs1)N(CCOCCO)C(=O)/C=C\C(=O)O` (stereo not given), -0.553.

`O=C1OCCC/C=C\[C@H]2OC34C=CCN(CCN5CCOCC5)C(=O)[C@H]3N(CCCO)C(=O)[C@@H]4C12` (stereo not given in full) registered a composite z-score of -0.182. The result for `[N-]=[N+]=NCc1ccccc1C[C@]1(C(=O)N2CCOCC2)N=C(c2ccc(OCCCO)cc2)O[C@H]1c1ccccc1N=[N+]=[N-]` reads 0.311. `C=CCNC(=O)[C@H]1[C@@H]2C(=O)O[C@@H](c3ccccc3)[C@@H](c3ccccc3)N2[C@@H](c2ccccc2OCCO)[C@]12C(=O)Nc1ccc(C#CC3=CCCCC3)cc12` had a composite z-score of 0.0942. In turn, `C=CCN1C(=O)[C@@]2(O[C@@H](CCO)[C@H]([Si](C)(C)c3ccc(OC)cc3)[C@H]2C)c2cc(NC(=O)c3ccc(OC)cc3)ccc21` yielded a composite z-score of -0.0006. As to `C=CCNC(=O)[C@H]1[C@@H]2C(=O)O[C@@H](c3ccccc3)[C@@H](c3ccccc3)N2[C@@H](c2ccc(OCCO)cc2)[C@]12C(=O)N(C(=O)OCCOC)c1ccccc12`, the composite z-score is 0.199.

`O=C1OCCC/C=C\[C@H]2OC34C=CCN(Cn5nnc6ccccc65)C(=O)[C@H]3N(CCCCCCO)C(=O)[C@@H]4C12` (stereo not given in full): the composite z-score was -0.262. The result for `COCCCNC(=O)C1N=C(c2ccc(OCCCO)cc2)N(c2ccccc2)O1` (stereo not given) reads 0.0836; that for `COc1ccc(CCNC(=O)[C@@H]2c3ccccc3C(=O)N(C3Cc4ccccc4C3)[C@H]2c2ccc(CO)cc2)cc1`, -0.0725; that for `COC(=O)[C@@]1(Cc2ccc(OC)cc2)[C@H]2c3cc(C(=O)N4CCCC4)n(Cc4ccc(OC)c(OC)c4)c3C[C@H]2CN1C(=O)c1ccccc1`, 1.28.

In turn, `COc1ccc([Si](C)(C)[C@H]2[C@H](CCO)O[C@@]3(C(=O)N(C)c4c(Br)cc(C)cc43)[C@@H]2C)cc1` returned a composite z-score of -0.0596. The result for `CCOC(=O)[C@H]1C/C=C/C[C@H](C(=O)OCC)C(=O)O[C@H]2[C@@H](OC)O[C@H](CO)[C@@H](OC(=O)Nc3cccc(F)c3)[C@@H]2OC1=O` reads 1.06.
